From PubChem BioAssay (NCATS)
Results filed as inconclusive are left out. Active and inactive are the calls of the source. Calls come from the whole dose curve; as a rule, active = well fitted curve in the direction sought with a large enough effect; inconclusive = small, poorly fitted or top-dose-only effect, or another doubt; inactive = no such curve, though single readings can be large; an effect the other way counts as inactive or inconclusive.

How the values were obtained:
[1] = system: CRL-7250; experiment: Cytotoxic Profiling of Annotated Libraries Using Quantitative High-Throughput Screening (AID 1296008); settings: Five cell lines viability, CellTiter-Glo ATP luminescence, 48-72 h; max response: active compounds read low; note: nearly all actives have a fitted effect of over 60% in size; for max response: % is set by controls: 0 for no effect and ±100 for the full control effect
Summary of the method: (§1)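 Cells exposed to compounds for 48 or 72 hr at 37 degrees Celsius. Viability read as ATP-coupled luminescence with CellTiter-Glo after 10 min at room temperature.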

[2] = system: HEK293; experiment: as above; settings: Five cell lines viability, CellTiter-Glo ATP luminescence, 48-72 h; max response: active compounds read low
Summary of the method: as §1

[3] = system: HaCat; experiment: as above; settings: Five cell lines viability, CellTiter-Glo ATP luminescence, 48-72 h; max response: active compounds read low
Summary of the method: as §1

[4] = system: KB-3-1; experiment: as above; settings: Five cell lines viability, CellTiter-Glo ATP luminescence, 48-72 h; max response: active compounds read low
Summary of the method: as §1

[5] = system: NIH3T3; experiment: as above; settings: Five cell lines viability, CellTiter-Glo ATP luminescence, 48-72 h; max response: active compounds read low
Summary of the method: as §1

[6] = system: HEK293T; experiment: qHTS assay to identify novel small-molecules to repurpose for Merkel cell carcinoma treatment (AID 1296009); settings: MCC and control cell lines, CellTiter-Glo viability, 72 h; series mostly up to 44.8 µM; note: nearly all actives have a fitted effect of over 60% in size
Summary of the method: (§2)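 CellTiter-Glo luminescence after 72 hr compound exposure at 37 degree celsius gave cell viability. Libraries NPC and MIPE were run as 8- and 11-point dose responses; RLUs normalized to DMSO (negative) and no-cell (cytotoxicity) controls.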

[7] = system: C33A; experiment: Primary qHTS to identify gynecologic anti-cancer compounds using libraries of approved drugs and bioactive compounds (AID 1345084); settings: Gynecologic cancer cell panel viability, ATPlite luminescence, 48 h; series mostly up to 57.5 µM; note: % is set by controls: 0 for no effect and ±100 for the full control effect; nearly all actives have a fitted effect of over 55% in size
Summary of the method: (§3)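 Measured: luminescence after ATPlite addition (15 min, RT). Exposure: 48 h, 37 C, 5% CO2.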

[8] = system: CAOV3; experiment: as above; settings: Gynecologic cancer cell panel viability, ATPlite luminescence, 48 h; series mostly up to 57.5 µM
Summary of the method: as §3

[9] = system: CASKI; experiment: as above; settings: Gynecologic cancer cell panel viability, ATPlite luminescence, 48 h; series mostly up to 57.5 µM
Summary of the method: as §3

[10] = system: Es-2; experiment: as above; settings: Gynecologic cancer cell panel viability, ATPlite luminescence, 48 h; series mostly up to 57.5 µM
Summary of the method: as §3

[11] = system: HeLa; experiment: as above; settings: Gynecologic cancer cell panel viability, ATPlite luminescence, 48 h; series mostly up to 57.5 µM
Summary of the method: as §3

[12] = system: NIH3T3; experiment: qHTS assay to identify novel small-molecules to repurpose for Merkel cell carcinoma treatment (AID 1296009); settings: MCC and control cell lines, CellTiter-Glo viability, 72 h; at 44.8 µM (top of the series) unless noted; note: nearly all actives have a fitted effect of over 60% in size
Summary of the method: as §2

CC1(C)CC2C3=CCC4C5(C)CCC(OC6OC(CO)C(O)C(OC7OC(CO)C(O)C(OC8OC(CO)C(O)C(OC9OC(COC%10OC(CO)C(O)C(O)C%10O)C(O)C(O)C9O)C8O)C7O)C6O)C(C)(C)C5CCC4(C)C3(C)CCC2(C(=O)O)CC1O (centres undefined)
inactive: outcome [1] | outcome [2] | max response [3] -4.22% | max response [4] -7.8% | max response [5] 2.99% | outcome [6] inactive [at 9.27 µM] | activity change, negative = cytotoxicity [7] 6.53% [at 6.55 µM] | activity change, negative = cytotoxicity [8] 3.47% [at 6.55 µM] | activity change, negative = cytotoxicity [9] -0.0614% [at 6.55 µM] | activity change, negative = cytotoxicity [10] 1.92% [at 6.55 µM] | activity change, negative = cytotoxicity [11] -11.1% [at 6.55 µM]

CC(=O)O[C@H]1[C@H](Oc2ccccc2COC(=O)C2(O)C=CCCC2=O)O[C@H](CO)[C@@H](O)[C@@H]1O (some centres undefined)
inactive: max response [1] 3.12% | outcome [2] | max response [3] 3.69% | max response [4] 6.43% | max response [5] 0.519% | Potency [6] | Potency [7] | Potency [8] | Potency [9] | Potency [10] | Potency [11]

O=c1ccn([C@@H]2O[C@H](CO)[C@@H](O)[C@H]2O)c(=O)[nH]1
inactive: max response [1] -8.67% | outcome [2] | max response [3] 3.94% | max response [4] 0.253% | outcome [5] | Potency [6] | outcome [12] | Potency [7] | Potency [8] | Potency [9] | Potency [10] | Potency [11]

C/C=C(/C)C(=O)O[C@H]1C=C(C)C[C@H](OC(=O)c2ccc(O)cc2)C2[C@](O)(C(C)C)CC[C@@]21C (some centres undefined)
inactive: max response [1] -4.39% | outcome [2] | max response [3] -13.2% | outcome [4] | max response [5] -3.12% | Potency [6] | Potency [7] | Potency [8] | Potency [9] | Potency [10] | Potency [11]

CCNC(=O)[C@@H]1CCCN1C(=O)[C@H](CCCN=C(N)N)NC(=O)[C@H](CC(C)C)NC(=O)[C@@H](C)NC(=O)[C@H](Cc1ccc(O)cc1)NC(=O)[C@H](CO)NC(=O)[C@H](Cc1c[nH]c2ccccc12)NC(=O)[C@H](Cc1cnc[nH]1)NC(=O)[C@@H]1CCC(=O)N1
inactive: outcome [1] | outcome [2] | max response [3] -3.68% | max response [4] 8.19% | max response [5] -1.38% | Potency [6] | Potency [7] | Potency [8] | Potency [9] | Potency [10] | Potency [11]

CC1=C(C)C(=O)OC(C(C)(O)C2CCC3C4CC=C5CC(OC6OC(COC7OC(CO)C(O)C(O)C7O)C(O)C(O)C6O)CC(O)C5(C)C4CCC32C)C1 (centres undefined)
inactive: max response [1] -12.7% | outcome [2] | max response [3] -5.11% | max response [4] 2.61% | max response [5] -0.0747% | Potency [6] | Potency [7] | Potency [8] | Potency [9] | Potency [10] | Potency [11]

COC(=O)C1=CO[C@@H](O[C@@H]2O[C@H](CO)[C@@H](O)[C@H](O)[C@H]2O)[C@@H]2[C@@](C)(O)[C@@H](O)C[C@]12O
inactive: max response [1] -11.5% | outcome [2] | max response [3] 3.45% | max response [4] 1.93% | max response [5] -0.0114% | Potency [6] | Potency [7] | Potency [8] | Potency [9] | Potency [10] | Potency [11]

O=C(CCO[C@@H]1O[C@H](CO)[C@@H](O)[C@H](O)[C@H]1O)c1ccc(O)cc1
inactive: max response [1] 3.35% | outcome [2] | max response [3] -12% | outcome [4] | max response [5] -1.69% | Potency [6] | Potency [7] | Potency [8] | Potency [9] | Potency [10] | Potency [11]

CNC(=O)[C@H]1O[C@@H](n2cnc3c(NCc4ccc(N)c(I)c4)ncnc32)[C@H](O)[C@@H]1O
inactive: max response [1] -3.43% | outcome [2] | max response [3] -7.91% | outcome [4] | max response [5] -0.967% | outcome [6] inactive [at 9.27 µM] | activity change, negative = cytotoxicity [7] 17.6% [at 11.6 µM] | activity change, negative = cytotoxicity [8] -1.57% [at 11.6 µM] | activity change, negative = cytotoxicity [9] 16.3% [at 11.6 µM] | activity change, negative = cytotoxicity [10] 0.484% [at 11.6 µM] | activity change, negative = cytotoxicity [11] 5.87% [at 11.6 µM]

CC1OC(OC2C(CO)OC(OCC3OC(OC(=O)C45CCC(C)(C)CC4C4=CCC6C7(C)CCC(OC8OC(C(=O)O)C(O)C(OC9OC(CO)C(O)C(O)C9O)C8O)C(C)(C)C7CCC6(C)C4(C)CC5)C(O)C(O)C3O)C(O)C2O)C(O)C(O)C1O (centres undefined)
inactive: outcome [1] | outcome [2] | max response [3] -1.82% | outcome [4] | max response [5] 3.49% | outcome [6] inactive [at 9.27 µM] | activity change, negative = cytotoxicity [7] 4.48% [at 6.55 µM] | activity change, negative = cytotoxicity [8] -1.08% [at 6.55 µM] | activity change, negative = cytotoxicity [9] 0.241% [at 6.55 µM] | activity change, negative = cytotoxicity [10] 5.55% [at 6.55 µM] | activity change, negative = cytotoxicity [11] -1.58% [at 6.55 µM]

CCn1cc(C2=NOC(C(=O)Nc3c(C)n(C)n(-c4ccccc4)c3=O)C2)c(C)n1 (centres undefined)
inactive: max response [1] 1.73% | outcome [2] | max response [3] -4.53% | outcome [4] | max response [5] 2.09% | Potency [6] | Potency [7] | Potency [8] | Potency [9] | Potency [10] | Potency [11]

C=C1[C@H]2CC[C@]3(O)[C@@](CC[C@@H]4[C@](C)(C(=O)O)CCC[C@]43C)(C2)[C@H]1OC(=O)/C(C)=C\C
inactive: max response [1] 2.63% | outcome [2] | max response [3] -13.2% | outcome [4] | max response [5] 0.4% | Potency [6] | Potency [7] | Potency [8] | Potency [9] | Potency [10] | Potency [11]

CC(CO[C@@H]1O[C@H](COC(=O)/C=C/c2ccc(O)c(O)c2)[C@@H](O)[C@H](O)[C@H]1O)C1(O)COC(=O)C1 (some centres undefined)
inactive: max response [1] -2.89% | outcome [2] | max response [3] 3.48% | max response [4] -4.71% | max response [5] -5.15% | Potency [6] | Potency [7] | Potency [8] | Potency [9] | Potency [10] | Potency [11]
